According to the supplement of paper PMC6555819:

Tested on: VDR:RXRa (NR concentration 270 nM, RXRa partner concentration 90 nM)
Assay: PBM binding z-score (relative to random genomic background probes); higher = stronger binding; sequences stand for … in GC…GCGATTGACAGCGTAGAATGAAGG
Experimental: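 Protein-binding microarray (Agilent 4x180K custom design, double-stranded 60-nt probes: 5' GC cap, 34-nt variable region, 24-nt constant primer region; full probe sequence given). Purified or IVT nuclear receptor:RXRα heterodimers (3:1 NR:RXRα, mostly 270:90 nM) or homodimers were incubated for 1 h in PBS with 2% milk and no ligand, then detected with Alexa488 antibodies. Fluorescence from o1-orientation probes (~5 replicates averaged) was converted to z-scores against 500 random hg19 background probes. Variable regions are seed direct-repeat (DR0–DR5) sites, all their single-nucleotide variants and half-site ablations.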

Sequence	PBM binding z-score
GCTGCTAGGTCAACTGAGGGTCAGCTAAAGCTCG	4.26
AATTCAGGGTCACTAGGCCAGAGTAGGTACGAAT	4.79
CCGAGTAGGTTACGACGGGGCATTCAGTGCGAAT	1.49
AAAATGAGGTTAAGATCAGGGAAACAGAATACAT	1.35
CAAACTAGGTCAAGGTCAAAGTAGGTTTGTGCCA	5.54
CGTCAAAGTTCTAGGTAACGTAACAGAAAGCAGC	0.0814
CCTCGGAGGACAACCGGAGGTCAGAGCTGCCAGA	1.9
CAAACTAGGTCACGAAAGGTCAAAATCGAATGAC	6.51
CCTACTGGGCCAAAAATGTCATTGATGCCGATAA	0.0323
TCGAGTAGGTTAAGGGGGCATTCAGGGATGAAGA	3.35
ATATGTAAGTTAGGGTCATTCAGAAAGTAGGGAA	4.5
AGTCAAAGTTCATCTAGGTAACGAAAGATATGCT	4.81
CTATGTAGGTTGAGGGGGTCATTCAGTTTGAAAG	7
CGAACCAGGTCAAAGGACAGTGAAAGGCGACGTA	2.44
CAAACTAGGTCACGAAAGGTCAAATTCGAATGAC	6.93
CTATGTAGGTTAAGGGGGTCACTCAGTTTGAAAG	7.21
ACTCGGAGGACAAATGTCAGAGCTACGCCAGTGA	-0.292
CGAACTAGGCCAAAGGACAGTGAAAGGCGACGTA	-0.722
CCTACTGGGCCAAAAAGGCCATTGATGCCGATAA	0.326
CGAACTAGGACATCCAGGACAGTGAATACATTGA	-0.0982

Sequence	PBM binding z-score
CGAACTAGGTGAAAGGACAGTGAAAGGCGACGTA	-0.353
GCTTACGGGTCAAAGGTTATAGTATGAATAGAAT	5.76
CGAACTAGCTCAAGGACAGTGAATCTCCGCACGC	-0.322
TCTCGGAGGACACGAAAGGTCTGAGCTCGACATC	0.182
CGAACTAGGTCACCAGGACTGTGAAGAGGTTGGA	2.26
ATATGTAGATTAGGGTCATTCAGAAAGTAGGGAA	4.06
TCGAGTAGGTTACGGGAGCATTCAGGGATGAAGA	0.0873
CAAACTAGGCCAAGGTCAAAGTCGGTTTGTGCCA	4.19
ATATGTAGGTTAGGGTCGTTCAGAAAGTAGGGAA	2.57
CTAACTAGGTCACCAGGACAGTGAAGAGGTTGGA	2.06
CCTGCTAGGTCATGGTCAGGTAATCTACAGTATG	1.76
TCGAGTAGGTTACGGGGGCACTCAGGGATGAAGA	3.33
ATATGTAGGTTAGCGTCATTCAGAAAGTAGGGAA	0.0435
TAGCCTAGGTCAAGCGGGCCAGTATAGTGTCGGC	2.6
TCATATAGGTAATCAGGTGAAAGTCCGTAAGTTA	1.19
CCTACTGGGCCATTCAGAGGTTATTGATCATATG	0.462
CGAACTAGGTCAACGGACAGTGAAAGGCGACGTA	1.12
CGAACTAGGACACCAGGACAGTGAAGAGGTTGGA	-0.285
CGAACTAGGTCACCACGACAGTGAAGAGGTTGGA	2.04
TCATATAGGTAATAGGTGAAAGTCGGTGTGGTAA	0.883
